Drawing on PubChem BioAssay (EPA / NIEHS), this text covers outcome and AC50 for six molecules.

For orientation: AC50 means the midpoint of the concentration-response curve, whichever way the signal moves.

Read-out in assay [1]: Interleukin-8 (IL8), CXCL8 (gene 3576)
Briefly: BSK_3C_IL8: BioMAP Diversity Plus: 3C Assay for Interleukin-8 (IL8) Biomarker Activity (AID 2283020). The conditions noted are these: primary human endothelial cells (HUVEC); actives raise or lower the signal. In a few lines: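 ELISA read-out of IL-8 from human umbilical vein endothelium, measured 24 h after chemical dosing. Activity is expressed relative to DMSO negative control, with both increases and decreases fitted.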

Read-out in assay [2]: Monokine induced gamma interferon (MIG), CXCL9 (gene 4283)
Briefly: BSK_3C_MIG: BioMAP Diversity Plus: 3C Assay for Monokine induced gamma interferon (MIG) Biomarker Activity (AID 2283021).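 On AC50: MIG protein level measured by immunoassay in the treated endothelial cultures.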 Particulars: primary human endothelial cells (HUVEC); actives raise or lower the signal. In a few lines: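 Read-out is ELISA detection of MIG on human umbilical vein endothelial cells, taken 24 h after dosing. Gain or loss of signal was scored relative to DMSO controls using bidirectional curve fitting.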

Assay [3] can be described thus: BSK_3C_SRB: Viability Assessment in the BioMAP Diversity Plus: 3C Assay (AID 2283023).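 Further: fitted both ways against DMSO so a hit may be signal rise or drop.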 The conditions noted are these: primary human endothelial cells (HUVEC). The essentials:
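Absorbance at 560 nm of sulforhodamine B-stained (0.1%) total protein served as a cytotoxicity readout in human umbilical vein endothelial cells, 24 h after chemical treatment. Signal was fitted bidirectionally relative to DMSO.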

Read-out in assay [4]: Matrix Metallopeptidase 1 (MMP1), MMP1 (gene 4312)
In words: BSK_BE3C_MMP1: BioMAP Diversity Plus: BE3C Assay for Matrix Metallopeptidase 1 (MMP1) Biomarker Activity (AID 2283024). The conditions noted are these: primary human bronchial epithelial cells; actives raise or lower the signal. The essentials: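 Human bronchial epithelial cells (BE3C system) exposed to compound for 24 h; MMP1 then quantified by ELISA. Activity was fitted in both directions relative to DMSO.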

Assay [5] in a line: BSK_3C_Vis: BioMAP Diversity Plus: 3C Assay for Morphology Visualization (AID 2283025).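 Further: fitted both ways so gain or loss versus DMSO counts.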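 On AC50: light microscopy image of cell morphology used as background control.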 The conditions noted are these: primary human endothelial cells (HUVEC). The essentials:
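Chemicals were added to primary human umbilical vein endothelium, cells were incubated 24 h, and morphology was then visualized by light microscopy. Gain or loss of signal was fitted bidirectionally relative to DMSO.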

Read-out in assay [6]: Pselectin, SELP (gene 6403)
Briefly: BSK_4H_Pselectin: BioMAP Diversity Plus: 4H Assay for Pselectin Biomarker Activity (AID 2283026). Particulars: primary human endothelial cells (HUVEC); actives raise or lower the signal. In a few lines: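 ELISA read-out of P-selectin on human umbilical vein endothelium after 24 h of dosing. Values derive from bidirectional fitting relative to DMSO. Parallel SRB protein staining flagged overt cytotoxicity.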

The nature of assay [7]: BSK_4H_SRB: Viability Assessment in the BioMAP Diversity Plus: 4H Assay (AID 2283027).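 Further: cells exposed to compound for 24 h before staining.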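 On AC50: curves fitted both ways versus DMSO so AC50 may be loss or gain.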 The conditions noted are these: primary human endothelial cells (HUVEC). In a few lines: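 Absorbance at 560 nm of SRB-stained total protein served as the viability read-out in confluent primary human umbilical vein endothelium 24 h after chemical treatment. Curves were fitted bidirectionally against DMSO as negative control.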

The nature of assay [8]: BSK_BE3C_SRB: Viability Assessment in the BioMAP Diversity Plus: BE3C Assay (AID 2283028).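 On AC50: fitted both ways so AC50 may mark signal gain or loss versus DMSO.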 Particulars: primary human bronchial epithelial cells. In a few lines:
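Cells (human bronchial epithelial, primary) are treated with chemicals, and after 24 h the parallel cultures are fixed in 10% TCA. These are then stained with 0.1% SRB and read at 560 nm. Gain or loss of signal is fitted relative to DMSO.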

Read-out in assay [9]: Thrombomodulin, THBD (gene 7056)
Briefly: BSK_3C_Thrombomodulin: BioMAP Diversity Plus: 3C Assay for Thrombomodulin Biomarker Activity (AID 2283029). Particulars: primary human endothelial cells (HUVEC); actives raise or lower the signal. In a few lines: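 Read-out is ELISA of thrombomodulin on human umbilical vein endothelium 24 h after chemical dosing. Gain or loss of signal is scored relative to DMSO. Overt cytotoxicity is checked in parallel cultures by sulforhodamine B staining.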

Read-out in assay [10]: Urokinase-type plasminogen activator receptor (uPAR), PLAUR (gene 5329)
Briefly: BSK_4H_uPAR: BioMAP Diversity Plus: 4H Assay for Urokinase-type plasminogen activator receptor (uPAR) Biomarker Activity (AID 2283030). The conditions noted are these: primary human endothelial cells (HUVEC); actives raise or lower the signal. In a few lines:
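Cell-surface uPAR ELISA signal, measured 24 h after dosing human umbilical vein endothelial cells, was analyzed with bidirectional fitting relative to DMSO. Parallel SRB staining of total protein tracked overt cytotoxicity.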

Read-out in assay [11]: Vascular endothelial growth factor receptor 2 (Homo sapiens) (UniProt P35968)
Briefly: BSK_4H_VEGFRII: BioMAP Diversity Plus: 4H Assay for Vascular endothelial growth factor receptor 2 (VEGFR2) Biomarker Activity (AID 2283031). The conditions noted are these: primary human endothelial cells (HUVEC); actives raise or lower the signal. In a few lines: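 ELISA read-out of VEGFRII in primary human umbilical vein endothelium, taken 24 h after chemical treatment. Responses are expressed relative to DMSO, with bidirectional fitting.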

Read-out in assay [12]: Human Leukocyte Antigen - DR isotype (HLADR), HLA-DRA (gene 3122)
In words: BSK_BE3C_HLADR: BioMAP Diversity Plus: BE3C Assay for Human Leukocyte Antigen - DR isotype (HLADR) Biomarker Activity (AID 2283032). The conditions noted are these: primary human bronchial epithelial cells; actives raise or lower the signal. In a few lines:
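ELISA read-out of HLA-DR on human lung bronchial epithelial primary cells, measured 24 h post-dosing. Both increases and decreases were scored relative to DMSO vehicle.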

Read-out in assay [13]: Vascular cell adhesion molecule 1 (VCAM1), VCAM1 (gene 7412)
Briefly: BSK_4H_VCAM1: BioMAP Diversity Plus: 4H Assay for Vascular cell adhesion molecule 1 (VCAM1) Biomarker Activity (AID 2283033).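 On outcome: cell-surface VCAM-1 protein measured by ELISA.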 The conditions noted are these: primary human endothelial cells (HUVEC); actives raise or lower the signal. The essentials:
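ELISA read-out of VCAM-1 on human umbilical vein endothelium 24 hours after chemical dosing; gain or loss of signal was fitted relative to DMSO, with sulforhodamine B staining of parallel cultures flagging overt cytotoxicity.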

Read-out in assay [14]: Interferon-gamma inducible Protein 10 (IP10), CXCL10 (gene 3627)
Briefly: BSK_BE3C_IP10: BioMAP Diversity Plus: BE3C Assay for Interferon-gamma inducible Protein 10 (IP10) Biomarker Activity (AID 2283034). The conditions noted are these: primary human bronchial epithelial cells; actives raise or lower the signal. In a few lines:
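Chemical is dosed onto human lung bronchial epithelial primary cells, cultures are incubated 24 h, and IP-10 is then quantified by ELISA. Gain or loss of signal is fitted in both directions relative to DMSO.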

Read-out in assay [15]: Monokine induced gamma interferon (MIG), CXCL9 (gene 4283)
In words: BSK_BE3C_MIG: BioMAP Diversity Plus: BE3C Assay for Monokine induced gamma interferon (MIG) Biomarker Activity (AID 2283035).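 On outcome: MIG protein measured by ELISA in BE3C cultures after 24 h of dosing.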 Particulars: primary human bronchial epithelial cells; actives raise or lower the signal. In a few lines:
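MIG level was determined by ELISA after 24 h chemical treatment of primary human bronchial epithelial cells. Values were fitted bidirectionally with DMSO as the negative control and activity baseline.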

Read-out in assay [16]: Transforming growth factor beta 1 (TGFb1), TGFB1 (gene 7040)
Briefly: BSK_BE3C_TGFb1: BioMAP Diversity Plus: BE3C Assay for Transforming growth factor beta 1 (TGFb1) Biomarker Activity (AID 2283036;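 on outcome: TGF-b1 protein level measured by ELISA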). The conditions noted are these: primary human bronchial epithelial cells; actives raise or lower the signal. In a few lines: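 Primary human lung bronchial epithelial cells; compound exposure 24 h; TGF-b1 by ELISA; bidirectional fit, DMSO baseline. Parallel SRB total-protein staining for cytotoxicity.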

Read-out in assay [17]: urokinase plasminogen activator (uPA), PLAU (gene 5328)
Briefly: BSK_BE3C_uPA: BioMAP Diversity Plus: BE3C Assay for urokinase plasminogen activator (uPA) Biomarker Activity (AID 2283038).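 On outcome: uPA protein level quantified by ELISA in cell cultures; uPA read one day after compound addition.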 The conditions noted are these: primary human bronchial epithelial cells; actives raise or lower the signal. The essentials: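 Bronchial epithelial cells (human, primary); chemical 24 h; uPA by ELISA; bidirectional fit vs DMSO. SRB (0.1%, after 10% TCA fixation, 560 nm) in parallel cultures for cytotoxicity.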

Read-out in assay [18]: Urokinase-type plasminogen activator receptor (uPAR), PLAUR (gene 5329)
In words: BSK_BE3C_uPAR: BioMAP Diversity Plus: BE3C Assay for Urokinase-type plasminogen activator receptor (uPAR) Biomarker Activity (AID 2283039).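 On outcome: cells exposed to compound for one day before measurement.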 The conditions noted are these: primary human bronchial epithelial cells; actives raise or lower the signal. The essentials: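 Human bronchial epithelial primary cells; chemical exposure 24 h; uPAR by ELISA; bidirectional fit vs DMSO control.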

Read-out in assay [19]: Plasminogen activator inhibitor-1 (PAI1), SERPINE1 (gene 5054)
Briefly: BSK_BE3C_PAI1: BioMAP Diversity Plus: BE3C Assay for Plasminogen activator inhibitor-1 (PAI1) Biomarker Activity (AID 2283037). Particulars: primary human bronchial epithelial cells; actives raise or lower the signal. In a few lines: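 Primary human lung bronchial epithelial cells; chemical dosing; 24 h; PAI-1 measured by ELISA; bidirectional fit referenced to DMSO as negative control.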

Active and inactive are the calls of the source. How the source made its calls: active means hit-call score of the fitted dose curve at least 0.9, where 1 is the maximum; inactive means score below 0.9.

On to `CCCOc1nn(C(=O)NS(=O)(=O)c2ccccc2C(=O)OC)c(=O)n1C`, for which the result in assay [1], in assay [2], in assay [3], in [4], in assay [5] and in assay [6] was inactive. For the same molecule, the outcome in assay [7], in assay [8], in assay [9], in assay [10], in assay [11] and in assay [12] was inactive. Further, the result in assay [13], in assay [14], in [15], in assay [16] and in assay [17] was inactive. The AC50 in [18] was 1.32 µM (active).

With `CCOP(=S)(OCC)Oc1ccc([N+](=O)[O-])cc1`, the result in assay [1], in assay [2], in [3], in assay [4], in [6] and in assay [7] was inactive. Also, the outcome in assay [9], in assay [10], in [11], in [12], in assay [13] and in assay [14] was inactive. For the same molecule, the result in [15], in assay [16], in [19], in assay [17] and in assay [18] was inactive. Further, the AC50 is 39 µM (active) in assay [5] and 21.5 µM (active) in assay [8].

As to `CCCOCC(=Nc1ccc(Cl)cc1C(F)(F)F)n1ccnc1`, the AC50 in assay [1] was 33.7 µM (active); in assay [2] it was 35.1 µM (active); in assay [3], 31 µM (active); in assay [4], 34 µM (active); in assay [5], 20 µM (active); in assay [6], 29.8 µM (active). For the same molecule, the AC50 in assay [7] was 29 µM (active); in assay [8], 20 µM (active); in [9], 35 µM (active); in [10] it was 36.7 µM (active); in assay [12], 25.7 µM (active); in assay [13], 30.7 µM (active). Besides, the concentration at half-maximal activity (AC50) is 32.3 µM (active) in assay [14], 35.3 µM (active) in assay [15], 34.5 µM (active) in assay [17] and 32.8 µM (active) in assay [18].

Take `Nc1nc(N)nc(NC2CC2)n1`: the outcome in [1], in assay [2], in [3], in assay [4], in assay [5] and in assay [6] was inactive. The outcome in assay [7], in assay [8], in assay [9], in assay [10], in assay [11] and in [12] was inactive. Also, the result in assay [13], in [14], in [15], in assay [16], in [17] and in assay [18] was inactive.

`CCOP(=O)(NC(C)C)Oc1ccc(SC)c(C)c1` (centres undefined): the result in assay [1], in assay [2], in [3], in assay [4], in assay [5] and in assay [6] was inactive. The result in [7], in [8], in assay [9], in [10], in [11] and in assay [12] was inactive. Further, the outcome in assay [13], in [14], in assay [15], in assay [16], in [19] and in assay [17] was inactive. Moreover, the AC50 in assay [18] is 5.54 µM (active).

Consider `C[N+]1(C)CCCCC1`, for which the result in [1], in assay [2], in assay [3], in assay [4], in assay [5] and in [6] was inactive. In addition, the outcome in assay [7], in [8], in assay [9], in assay [10], in assay [11] and in assay [12] was inactive. Also, the result in [13], in [14], in [15], in assay [19], in assay [17] and in [18] was inactive. Also, in [16], the half-maximal activity concentration (AC50) is 0.193 µM (active).
